Results published in PubChem BioAssay (Tox21).
Unmarked numbers belong to inactive results. Inconclusive results are not listed. A call without a number means that no potency is given here. Activity calls are given as the source filed them. Unless noted, the call rests on the fitted dose curve.

Columns and labels:
[1] = Nuclear factor erythroid 2-related factor 2/antioxidant responsive element (Nrf2/ARE) small molecule agonists: qHTS cell viability counter screen in human keratinocytes (AID 1919968; active means well fitted curve in the direction sought with a large enough effect in the repeat runs; an effect the other way counts as inactive or inconclusive; further: nearly all actives have a fitted effect of over 55% in size)
Procedure, shortened: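 Seed 1,500 KeratinoSens cells per well, then incubate 5 h at 37 C/5% CO2. Add compounds in DMSO and incubate 23 h. Add CellTiter-Fluor, wait 1 h and read fluorescence.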

[2] = Nuclear factor erythroid 2-related factor 2/antioxidant responsive element (Nrf2/ARE) small molecule agonists: luciferase reporter gene qHTS assay in human keratinocytes (AID 1919969); further: nearly all actives have a fitted effect of over 35% in size
[3] = target: Gonadotropin-releasing hormone receptor (Homo sapiens) (UniProt P30968); assay: Human gonadotropin-releasing hormone receptor (GnRHR) small molecule agonists, calcium flux assay in GnRHR-HEK293 cells (AID 1920063); further: nearly all actives have a fitted effect of over 35% in size
Procedure, shortened: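 Cells: HEK293 stably expressing human GnRHR. Steps: overnight (18 h) culture, 1 h calcium dye loading at 37 C, compound addition, kinetic fluorescence read at 480/540 nm. Each compound tested at 15 concentrations in triplicate.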

[4] = target: KiSS-1 receptor (Homo sapiens) (UniProt Q969F8); assay: Human kisspeptin (KISS1R) small molecule agonists, calcium flux assay in KISS1R-HEK293 cells (AID 1920064; active means well fitted curve in the direction sought with a large enough effect in the repeat runs; an effect the other way counts as inactive or inconclusive)
Procedure, shortened: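 Cells plated and incubated 18 h; dye added, 1 h at 37 C; compounds in DMSO pinned in; signal read at 480/540 nm every second for 3 min. Each compound tested at 15 concentrations in triplicate.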

[5] = p53 small molecule agonists, cell-based qHTS assay with human liver microsomes (AID 1963577)
Procedure, shortened: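 Cells carrying a p53-responsive bla reporter were rested 5 h (37 C, 5% CO2) before compound transfer. Human liver microsomes plus NADPH, 0.5 mg/mL final apiece, supplied metabolism during the 16 h 37 C exposure.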

[6] = p53 small molecule agonists, cell-based qHTS assay with rat liver microsomes (AID 1963578)
Procedure, shortened: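 Fluorescence from a beta-lactamase reporter under a p53 response element was measured after cells had been incubated 16 h at 37 C with test compound and rat liver microsomes plus NADPH (0.5 mg/mL final each).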

[7] = p53 small molecule agonists, cell-based qHTS assay with human liver microsomes: qHTS cell viability counter screen (AID 1963579); further: nearly all actives have a fitted effect of over 45% in size
Procedure, shortened: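 Seed p53RE-bla cells at 4,000 per well; incubate 5 h at 37 C; add compound, human liver microsomes and NADPH; incubate 16 h at 37 C; add CellTiter-Glo; after 30 min at room temperature, read luminescence.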

[8] = p53 small molecule agonists, cell-based qHTS assay with rat liver microsomes: qHTS cell viability counter screen (AID 1963580); further: nearly all actives have a fitted effect of over 45% in size
Procedure, shortened: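 HCT-116 p53RE-bla, 4,000 cells/well, 5 h pre-incubation; cpd + rat liver microsomes 0.5 mg/mL + NADPH 0.5 mg/mL (final); 16 h, 37 C; CellTiter-Glo, 30 min RT; luminescence.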

[9] = p53 small molecule agonists, cell-based qHTS assay: qHTS cell viability counter screen (AID 1963581); further: nearly all actives have a fitted effect of over 45% in size
Procedure, shortened: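 Cells: HCT-116 with p53 response element-driven beta-lactamase. Treatment: 16 h, 37 C, compounds in DMSO. Read: CellTiter-Glo luminescence after 30 min RT.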

[10] = target: 5-hydroxytryptamine receptor 2A (Homo sapiens) (UniProt P28223); assay: 5-hydroxytryptamine receptor 2A (HTR2A) small molecule antagonists, cell-based qHTS assay (AID 1963586); further: nearly all actives have a fitted effect of over 45% in size; further: potency means the concentration at half of the fitted maximal effect
Procedure, shortened: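 Antagonist-mode intracellular calcium assay: DOI (4 nM) added after 5 min compound pre-incubation at room temperature to dye-loaded HTR2A-CHO cells. Fluorescence followed for 3 min, sampled every second.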

[11] = target: 5-hydroxytryptamine receptor 2A (Homo sapiens) (UniProt P28223); assay: 5-hydroxytryptamine receptor 2A (HTR2A) small molecule agonists, cell-based qHTS assay (AID 1963587); further: nearly all actives have a fitted effect of over 30% in size
Procedure, shortened: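 Kinetic calcium-flux fluorescence (2 min, 1 sec intervals) after compound addition in agonist mode. HTR2A-CHO cells were cultured 18 h, then dye-loaded 1 h at 37 C.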

[12] = target: Muscarinic acetylcholine receptor M1 (Homo sapiens) (UniProt P11229); assay: Cholinergic receptor muscarinic 1 (CHRM1) small molecule antagonists, cell-based qHTS assay (AID 1963588); further: nearly all actives have a fitted effect of over 40% in size
Procedure, shortened: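 CHRM1-CHO calcium-flux assay, antagonist mode. Cells were seeded 18 h, dye-loaded 1 h at 37 C and given compound for 5 min at RT, then acetylcholine was added at 50nM. FDSS fluorescence was read 3 min; 15 concentrations, three runs.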

[13] = target: Muscarinic acetylcholine receptor M1 (Homo sapiens) (UniProt P11229); assay: Cholinergic receptor muscarinic 1 (CHRM1) small molecule agonists, cell-based qHTS assay (AID 1963589); further: nearly all actives have a fitted effect of over 35% in size
Procedure, shortened: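 Agonist-mode qHTS in CHO cells stably carrying human muscarinic M1. Intracellular calcium is tracked by fluorescence every second after compound transfer; each compound runs at 15 concentrations in three independent runs.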

[14] = cAMP Responsive Elements (CRE) small molecule agonists, cell-based qHTS assay (AID 1963590)
Procedure, shortened: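 Agonist mode qHTS in CRE-bla HEK 293T cells: compounds dosed from DMSO for 3 h at 37 C/5% CO2, followed by LiveBLAzer B/G FRET substrate for 2 h at room temperature.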

[15] = cAMP Responsive Elements (CRE) small molecule antagonists, cell-based qHTS assay (AID 1963591; active means well fitted inhibition curve with a large enough effect in the signal ratio in the repeat runs, not every such curve was filed as active; the % refers to the signal ratio)
Procedure, shortened: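 Antagonist mode: test compounds are co-incubated with the adenylyl cyclase activator NKH477 (0.25 uM final) on CRE-bla HEK293T cells for 3 h at 37 °C, followed by LiveBLAzer substrate loading.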

[16] = target: Beta-2 adrenergic receptor (Homo sapiens) (UniProt P07550); assay: Adrenergic beta2 receptor (ADRB2) small molecule antagonists, cell-based qHTS assay (AID 1963592); further: series mostly up to about 92 µM; nearly all actives have a fitted effect of over 50% in size
Procedure, shortened: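 Cells (CHO, stable ADRB2 overexpression) incubated 18-20hr at 37C; compounds added from DMSO; agonist mix (1nM isoproterenol, 100uM IBMX, 25uM Ro-20-1724) added; 0.5hr RT; d2-cAMP and anti-cAMP-cryptate added; 1hr RT; 665/615 nm read.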

[17] = target: D(2) dopamine receptor (Homo sapiens) (UniProt P14416); assay: Dopamine D2 receptor (DRD2) small molecule agonists, cell-based qHTS assay (AID 1963594); further: nearly all actives have a fitted effect of over 35% in size
Procedure, shortened: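 cAMP accumulation in DRD2-HEK293 cells measured by HTRF after 1 h detection; compounds added 10 min before NKH477 (200nM […]) forskolin-analogue stimulation, 30 min at room temperature, with Ro20-1724 present at 0.1 mM final.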

[18] = target: D(2) dopamine receptor (Homo sapiens) (UniProt P14416); assay: Dopamine D2 receptor (DRD2) small molecule antagonists, cell-based qHTS assay (AID 1963595; active means well fitted inhibition curve with a large enough effect in the signal ratio in the repeat runs, with a control signal flat; the % refers to the signal ratio; further: potency means the concentration at half of the fitted maximal effect)
Procedure, shortened: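 HTRF cAMP read-out at 665 and 620 nm emission (340 nm excitation). Antagonist mode: compounds were tested against 12 nM quinpirole in DRD2-HEK293 cells, with 200 nM NKH477 raising cAMP and 0.1 mM Ro20-1724 blocking its breakdown.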

[19] = p53 small molecule agonists, cell-based qHTS assay (AID 1963582; active means well fitted activation curve with a large enough effect in the signal ratio in the repeat runs, not every such curve was filed as active; the % refers to the signal ratio)
Procedure, shortened: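 Quantitative HTS in p53RE-bla cells: after a 5 h settling period, compounds delivered in DMSO were left on cells for 16 h at 37 C, and reporter induction was measured as fluorescence following 2 h substrate loading.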

[20] = target: Beta-2 adrenergic receptor (Homo sapiens) (UniProt P07550); assay: Adrenergic beta2 receptor (ADRB2) small molecule agonists, cell-based qHTS assay (AID 1963593);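 further: CHO cells stably overexpressing human ADRB2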
Procedure, shortened: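 CHO cells stably over-expressing ADRB2 were plated overnight at 37C, then dosed with compounds plus a stimulation mix containing 100uM IBMX and 25uM Ro-20-1724 for 0.5hr at room temperature. cAMP was measured by HTRF competition, 1hr.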

Chain of 5-hydroxytryptamine receptor 2A (Homo sapiens) (P28223 whole entry, looked up): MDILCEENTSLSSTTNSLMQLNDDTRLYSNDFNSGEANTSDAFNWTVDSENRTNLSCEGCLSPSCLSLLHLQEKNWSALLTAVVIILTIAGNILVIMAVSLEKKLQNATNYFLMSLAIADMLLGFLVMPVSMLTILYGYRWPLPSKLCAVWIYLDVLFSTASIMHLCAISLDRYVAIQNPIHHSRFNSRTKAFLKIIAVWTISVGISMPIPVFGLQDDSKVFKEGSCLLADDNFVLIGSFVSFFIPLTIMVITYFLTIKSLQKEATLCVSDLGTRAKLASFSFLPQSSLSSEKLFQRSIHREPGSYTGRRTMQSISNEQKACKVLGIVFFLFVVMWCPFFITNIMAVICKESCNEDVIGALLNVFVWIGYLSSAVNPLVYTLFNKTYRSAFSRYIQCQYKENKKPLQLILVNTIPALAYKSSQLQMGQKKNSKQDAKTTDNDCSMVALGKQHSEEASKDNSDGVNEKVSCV
Chain of D(2) dopamine receptor (Homo sapiens) (P14416 whole entry, looked up): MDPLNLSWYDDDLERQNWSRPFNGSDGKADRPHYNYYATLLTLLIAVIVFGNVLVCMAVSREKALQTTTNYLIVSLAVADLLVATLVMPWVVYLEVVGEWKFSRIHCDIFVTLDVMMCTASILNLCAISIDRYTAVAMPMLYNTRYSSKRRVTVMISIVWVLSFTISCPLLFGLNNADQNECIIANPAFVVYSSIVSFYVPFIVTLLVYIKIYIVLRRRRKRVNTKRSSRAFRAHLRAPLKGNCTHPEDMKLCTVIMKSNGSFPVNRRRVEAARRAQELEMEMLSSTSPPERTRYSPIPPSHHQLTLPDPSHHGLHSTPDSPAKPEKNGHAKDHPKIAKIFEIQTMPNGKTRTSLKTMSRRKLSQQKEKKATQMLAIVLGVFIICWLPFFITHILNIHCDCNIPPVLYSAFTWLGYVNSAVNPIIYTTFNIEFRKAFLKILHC
Chain of KiSS-1 receptor (Homo sapiens) (Q969F8 whole entry, looked up): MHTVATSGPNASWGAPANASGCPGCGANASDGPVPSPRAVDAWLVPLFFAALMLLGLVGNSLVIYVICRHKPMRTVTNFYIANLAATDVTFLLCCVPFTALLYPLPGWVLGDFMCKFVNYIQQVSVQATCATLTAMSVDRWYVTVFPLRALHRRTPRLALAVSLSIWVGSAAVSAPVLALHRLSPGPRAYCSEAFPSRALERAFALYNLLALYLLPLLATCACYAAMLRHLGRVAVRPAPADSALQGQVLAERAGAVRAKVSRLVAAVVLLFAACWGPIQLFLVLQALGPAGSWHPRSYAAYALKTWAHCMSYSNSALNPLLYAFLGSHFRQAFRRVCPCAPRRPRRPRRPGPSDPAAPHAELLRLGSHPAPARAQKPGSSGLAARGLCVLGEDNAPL
Chain of Gonadotropin-releasing hormone receptor (Homo sapiens) (P30968 whole entry, looked up): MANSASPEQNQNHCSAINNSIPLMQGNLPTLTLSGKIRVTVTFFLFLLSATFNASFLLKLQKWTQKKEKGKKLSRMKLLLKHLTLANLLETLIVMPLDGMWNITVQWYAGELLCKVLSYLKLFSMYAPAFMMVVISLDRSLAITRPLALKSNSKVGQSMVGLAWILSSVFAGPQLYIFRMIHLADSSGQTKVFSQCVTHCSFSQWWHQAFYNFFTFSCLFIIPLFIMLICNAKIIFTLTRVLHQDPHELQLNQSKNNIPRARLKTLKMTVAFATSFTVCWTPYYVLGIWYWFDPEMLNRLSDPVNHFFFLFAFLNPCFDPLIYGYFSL
Chain of Muscarinic acetylcholine receptor M1 (Homo sapiens) (P11229 whole entry, looked up): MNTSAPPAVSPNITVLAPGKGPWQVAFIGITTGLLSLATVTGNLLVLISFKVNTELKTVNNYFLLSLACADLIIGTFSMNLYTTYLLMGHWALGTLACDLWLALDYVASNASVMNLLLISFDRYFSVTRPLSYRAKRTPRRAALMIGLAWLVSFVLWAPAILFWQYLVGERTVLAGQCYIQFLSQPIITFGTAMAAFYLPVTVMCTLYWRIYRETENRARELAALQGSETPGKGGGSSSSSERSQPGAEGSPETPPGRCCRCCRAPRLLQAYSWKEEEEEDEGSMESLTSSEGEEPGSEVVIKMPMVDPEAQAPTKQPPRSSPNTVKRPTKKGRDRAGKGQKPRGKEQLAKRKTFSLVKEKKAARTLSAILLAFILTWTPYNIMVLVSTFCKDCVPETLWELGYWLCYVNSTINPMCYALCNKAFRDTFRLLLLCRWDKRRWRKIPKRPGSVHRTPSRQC
Chain of Beta-2 adrenergic receptor (Homo sapiens) (P07550 whole entry, looked up): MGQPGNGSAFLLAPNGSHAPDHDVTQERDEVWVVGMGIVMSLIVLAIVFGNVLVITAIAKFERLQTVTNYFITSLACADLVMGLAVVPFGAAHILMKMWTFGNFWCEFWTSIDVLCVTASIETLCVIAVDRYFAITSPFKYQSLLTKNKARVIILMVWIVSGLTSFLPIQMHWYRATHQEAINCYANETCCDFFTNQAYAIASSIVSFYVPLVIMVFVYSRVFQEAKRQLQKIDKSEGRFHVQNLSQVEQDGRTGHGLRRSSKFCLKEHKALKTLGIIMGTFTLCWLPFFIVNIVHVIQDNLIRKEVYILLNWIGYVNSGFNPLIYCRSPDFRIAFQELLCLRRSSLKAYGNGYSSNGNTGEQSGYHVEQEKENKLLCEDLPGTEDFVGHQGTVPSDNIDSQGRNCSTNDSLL

CCCCCC/C=C/C(=O)OC
Potency [1]: inactive
Potency [2]: inactive
Potency [3]: inactive
Potency [4]: inactive
Potency [5]: inactive
Potency [6]: inactive
Potency [7]: inactive
Potency [8]: inactive
Potency [9]: inactive
Potency [10]: inactive
Potency [11]: inactive
Potency [12]: inactive
Potency [13]: inactive
Potency [14]: inactive
Potency [15]: inactive
Potency [16]: inactive
Potency [17]: inactive
Potency [18]: inactive

CC(CN1c2ccccc2Sc2ccccc21)N(C)C (stereo not given)
Potency [1]: inactive
Potency [2]: inactive
Potency [3]: inactive
Potency [4]: inactive
Potency [5]: inactive
Potency [6]: inactive
Potency [7]: inactive
Potency [8]: inactive
Potency [19]: inactive
Potency [14]: inactive
Potency [15]: inactive
Potency [16]: inactive
Potency [17]: inactive
Potency [18]: inactive

COc1cc(N)c(Cl)cc1C(=O)NC1CCN(Cc2ccccc2)CC1
Potency [1]: inactive
Potency [2]: inactive
Potency [3]: inactive
Potency [4]: inactive
Potency [5]: inactive
Potency [6]: inactive
Potency [7]: inactive
Potency [8]: inactive
Potency [9]: inactive
Potency [19]: inactive
Potency [10]: 1830 nM (active)
Potency [11]: inactive
Potency [12]: inactive
Potency [13]: inactive
Potency [14]: inactive
Potency [15]: inactive
Potency [16]: inactive
Potency [17]: inactive
Potency [18]: 29.8 nM (active)

Nc1c(NC/C=C\COc2cc(CN3CCCCC3)ccn2)c(=O)c1=O
activity change, negative = cytotoxicity [1]: 1.77% [at 19 µM]
activity, positive = activation [2]: -5.23% [at 19 µM]
activity change [3]: -0.254% [at 11.8 µM, stronger effect = higher value]
activation [4]: 1.38% [at 15.8 µM]
activation [5]: -4.01% [at 13.5 µM]
activation [6]: 0.229% [at 13.6 µM]
activity change, negative = cytotoxicity [7]: 5.4% [at 13.5 µM]
activity change, negative = cytotoxicity [8]: 1.94% [at 13.5 µM]
activation [19]: -1.45% [at 13.5 µM]
activity, negative = inhibition [10]: -23.4% [at 12.7 µM]
activation [11]: 1.98% [at 15.9 µM]
activity, negative = inhibition [12]: -18.5% [at 12.6 µM]
activation [13]: -0.0227% [at 15.8 µM]
activation [14]: 0.666% [at 19 µM]
activity change, negative = inhibition [15]: -4.15% [at 18.9 µM]
activity change, negative = inhibition [16]: 0.774% [at 19 µM]
activation [20]: -3.93% [at 19 µM]
activation [17]: -7.29% [at 19 µM]
activity change, negative = inhibition [18]: 0.891% [at 18.9 µM]

NS(=O)(=O)c1ccc(NC(=O)CCC(=O)O)cc1
Potency [1]: inactive
Potency [2]: inactive
Potency [3]: inactive
Potency [4]: inactive
Potency [5]: inactive
Potency [6]: inactive
Potency [7]: inactive
Potency [8]: inactive
Potency [9]: inactive
Potency [19]: inactive
Potency [10]: inactive
Potency [11]: inactive
Potency [12]: inactive
Potency [13]: inactive
Potency [14]: inactive
Potency [15]: inactive
Potency [20]: inactive
Potency [17]: inactive
Potency [18]: inactive

CCOC(=O)CN1CCCC1=O
Potency [1]: inactive
Potency [2]: inactive
Potency [3]: inactive
Potency [4]: inactive
Potency [5]: inactive
Potency [6]: inactive
Potency [7]: inactive
Potency [8]: inactive
Potency [9]: inactive
Potency [19]: inactive
Potency [10]: inactive
Potency [11]: inactive
Potency [12]: inactive
Potency [13]: inactive
Potency [14]: inactive
Potency [16]: inactive
Potency [20]: inactive
Potency [17]: inactive
Potency [18]: inactive

CC(C)C(=O)c1c(C(C)C)nn2ccccc12
Potency [1]: inactive
Potency [2]: inactive
Potency [3]: inactive
Potency [4]: inactive
Potency [5]: inactive
Potency [6]: inactive
Potency [7]: inactive
Potency [8]: inactive
Potency [19]: inactive
Potency [10]: inactive
Potency [13]: inactive
Potency [14]: inactive
Potency [15]: inactive
Potency [16]: inactive
Potency [20]: inactive
Potency [17]: inactive
Potency [18]: inactive
